The text below walks through data of publication PMC4242493, “Sequence specificity incompletely defines the genome-wide occupancy of Myc”.

In all, about 33,000 sequences were measured (“normalized occupancy”: median about 0.075, highest 2% from about 0.095 on). The sample as a whole holds a higher share of the highest values than the screen did.

In the experiment the target is MaxL homodimer (Homo sapiens, UniProt P61244 1-160). Put plainly: universal protein-binding microarray (PBM); PBS-based mixture, 10 nM His-tagged protein dimer, 2% milk, 200 ng/uL BSA, 50 ng/uL salmon testes DNA, 0.02% TX-100; detection with Alexa 488 anti-His antibody;; high values mean tight binding. Conditions: protein: recombinant; tags: C-terminal His-tag (pET21a); chain copies: 2; dsDNA, one strand shown. In outline: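 Binding occupancy is a fluorescence intensity normalised to the intensity of the highest-ranked sequence word. Those intensities came from 8-mers on Agilent 4 x 44 K 'all 10-mer' universal arrays incubated with 10 nM His-tagged protein dimer. Bound protein was detected with 10 ng/μL fluorophore-conjugated anti-His antibody before scanning on a GenePix 4400A.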
MaxL homodimer, sequence (P61244 whole entry): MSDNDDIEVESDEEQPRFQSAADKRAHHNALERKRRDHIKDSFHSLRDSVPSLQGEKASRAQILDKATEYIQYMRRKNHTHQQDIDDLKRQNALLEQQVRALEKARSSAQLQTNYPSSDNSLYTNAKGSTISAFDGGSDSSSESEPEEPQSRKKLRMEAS
With AAACCTTA, the binding signal was determined as 0.0742 normalized occupancy.

As to CGTGTGTC, the binding signal worked out at 0.0936 normalized occupancy.

Turning to GATGCTGC, the binding signal came to 0.078 normalized occupancy.

Turning to CACGAGAG, the binding signal amounted to 0.0911 normalized occupancy.

As for CATCGTGG, the binding signal came to 0.0917 normalized occupancy.

With ACAATGTG, the binding signal was 0.0995 normalized occupancy.

For CGCCATCC, the binding signal was 0.077 normalized occupancy.

ATGAGCCC: the binding signal stood at 0.0757 normalized occupancy.

For the sequence AGATAATC, the binding signal stood at 0.0755 normalized occupancy.

Take GTAAATCA: the binding signal stood at 0.0784 normalized occupancy.

For the sequence CCACATGA, the binding signal turned out to be 0.134 normalized occupancy.

As to GCATATGA, the binding signal was 0.0934 normalized occupancy.

As for AATCATGC, the binding signal came to 0.0958 normalized occupancy.

For TAGCGTGA, the binding signal turned out to be 0.0905 normalized occupancy.

With GACGCGAC, the binding signal is 0.0735 normalized occupancy.

Regarding ACACATCA, the binding signal was 0.0839 normalized occupancy.

As for AACACGCC, the binding signal stood at 0.0909 normalized occupancy.

Consider TCACACGA, for which the binding signal was 0.0859 normalized occupancy.

Turning to GATGACTA, the binding signal stood at 0.0757 normalized occupancy.

As to CATCGTGC, the binding signal turned out to be 0.0886 normalized occupancy.

With AACATATA, the binding signal came to 0.0841 normalized occupancy.

As for AACCACGG, the binding signal stood at 0.0843 normalized occupancy.

With CATGCGGA, the binding signal is 0.126 normalized occupancy.

On to GCACATGC, for which the binding signal came to 0.159 normalized occupancy.

For the sequence AATTCCGA, the binding signal amounted to 0.0729 normalized occupancy.

In the case of ATCTGATG, the binding signal was 0.0779 normalized occupancy.

Regarding CACATTGG, the binding signal is 0.0977 normalized occupancy.

In the case of ATTCATAA, the binding signal was 0.0836 normalized occupancy.

On to ACTGCGGA, for which the binding signal was 0.0741 normalized occupancy.

Regarding AGGTGGAA, the binding signal was 0.0722 normalized occupancy.

Take AGGCGTGA: the binding signal stood at 0.0829 normalized occupancy.

Take GATGCACA: the binding signal was 0.0921 normalized occupancy.

For GAGCTATA, the binding signal is 0.0729 normalized occupancy.

On to AAATGTTG, for which the binding signal came to 0.0794 normalized occupancy.

As to AGGTGCTC, the binding signal amounted to 0.0817 normalized occupancy.

Turning to AGTCATGG, the binding signal was determined as 0.0855 normalized occupancy.

Take CACGTTGA: the binding signal worked out at 0.115 normalized occupancy.

Turning to GACATGCA, the binding signal was determined as 0.0909 normalized occupancy.

Take TCCATGCA: the binding signal worked out at 0.0861 normalized occupancy.

Take AACGCGTC: the binding signal was found to be 0.0723 normalized occupancy.

Take ATACGCAG: the binding signal is 0.0734 normalized occupancy.

In the case of CACTTCGG, the binding signal was 0.0755 normalized occupancy.

Turning to ATTACCTA, the binding signal came to 0.0784 normalized occupancy.

Regarding AGACGTCC, the binding signal amounted to 0.0732 normalized occupancy.

As to AACTCTAC, the binding signal was determined as 0.0729 normalized occupancy.

With ATGACATG, the binding signal turned out to be 0.0993 normalized occupancy.

On to GCATGCAC, for which the binding signal is 0.11 normalized occupancy.

Turning to GCGTGCTA, the binding signal came out at 0.117 normalized occupancy.

Turning to GGCGTGGA, the binding signal came to 0.0968 normalized occupancy.

Consider AGGACAAG, for which the binding signal was determined as 0.0738 normalized occupancy.

As for CAGGTGCC, the binding signal was 0.0785 normalized occupancy.

CATGTCGG: the binding signal stood at 0.088 normalized occupancy.

With GCACATAC, the binding signal came to 0.0803 normalized occupancy.

As for CCACGAAG, the binding signal is 0.0767 normalized occupancy.

For ATGGACGG, the binding signal came out at 0.0788 normalized occupancy.

As for ACTTGACA, the binding signal came out at 0.0819 normalized occupancy.

As to AATTTCTA, the binding signal turned out to be 0.0767 normalized occupancy.

Regarding GTGCATAA, the binding signal came to 0.0861 normalized occupancy.

In the case of ATAGATGC, the binding signal was determined as 0.075 normalized occupancy.

As for ACACGTTA, the binding signal came to 0.118 normalized occupancy.

In the case of AGTGTGGC, the binding signal is 0.0795 normalized occupancy.

As for CGACATGC, the binding signal was determined as 0.0992 normalized occupancy.

Turning to CTACTGTC, the binding signal turned out to be 0.0719 normalized occupancy.

With CCCGCGCC, the binding signal was found to be 0.0733 normalized occupancy.

With AACAACCA, the binding signal was determined as 0.0769 normalized occupancy.

For the sequence GGTGCACA, the binding signal was determined as 0.078 normalized occupancy.

As to ACCCATGC, the binding signal worked out at 0.108 normalized occupancy.

As to AGCATGGG, the binding signal was 0.106 normalized occupancy.

As for CCGCATCA, the binding signal was determined as 0.0853 normalized occupancy.

With CACAGGTG, the binding signal was 0.0857 normalized occupancy.

With ACATGTCA, the binding signal stood at 0.0911 normalized occupancy.

Regarding ATTGAACG, the binding signal stood at 0.082 normalized occupancy.

As for AGGAAAAC, the binding signal was found to be 0.075 normalized occupancy.

With CACGCCTA, the binding signal turned out to be 0.0938 normalized occupancy.

On to CAAGCATA, for which the binding signal came to 0.0775 normalized occupancy.

With CGCACGCC, the binding signal stood at 0.0878 normalized occupancy.

With ACAACCGA, the binding signal was found to be 0.0733 normalized occupancy.

In the case of GCGTGATA, the binding signal came out at 0.1 normalized occupancy.

For CGCGTGGA, the binding signal came to 0.147 normalized occupancy.

Take AGTTCTAA: the binding signal is 0.0746 normalized occupancy.

Turning to GACAAGAA, the binding signal turned out to be 0.0761 normalized occupancy.

As for CCTGTGAG, the binding signal is 0.0762 normalized occupancy.

Regarding ACACGTGG, the binding signal was determined as 0.852 normalized occupancy.

Regarding AGAGCCGA, the binding signal worked out at 0.0723 normalized occupancy.

On to AAATGTGT, for which the binding signal amounted to 0.0811 normalized occupancy.

As for CCGTCCTC, the binding signal came out at 0.0798 normalized occupancy.

With AACGTAGC, the binding signal came to 0.0749 normalized occupancy.

For CACATGTC, the binding signal was determined as 0.159 normalized occupancy.

Take ACACGCCA: the binding signal is 0.0895 normalized occupancy.

In the case of CAAGCGAG, the binding signal was determined as 0.0757 normalized occupancy.

With AAAAACCA, the binding signal came to 0.0806 normalized occupancy.

Regarding ACAGCACG, the binding signal is 0.0906 normalized occupancy.

In the case of CTCCTTCC, the binding signal was found to be 0.081 normalized occupancy.

On to TACGTGCA, for which the binding signal stood at 0.0875 normalized occupancy.

In the case of ACATCGTC, the binding signal came out at 0.0753 normalized occupancy.

As for CCACCACG, the binding signal is 0.0914 normalized occupancy.

As for AGCGTTGC, the binding signal turned out to be 0.0728 normalized occupancy.

In the case of AAACGCCT, the binding signal worked out at 0.073 normalized occupancy.

Take GGTGGGAC: the binding signal was determined as 0.0719 normalized occupancy.

For AGCACATG, the binding signal was found to be 0.187 normalized occupancy.

For ACCACACT, the binding signal stood at 0.0849 normalized occupancy.

For CCTCATGA, the binding signal is 0.0951 normalized occupancy.

For AATTAATC, the binding signal is 0.0741 normalized occupancy.

CCATGAGG: the binding signal stood at 0.112 normalized occupancy.

As to CAATTTCA, the binding signal is 0.0751 normalized occupancy.

For AGCGTGAC, the binding signal is 0.101 normalized occupancy.

On to ACCGTGGG, for which the binding signal amounted to 0.0732 normalized occupancy.

With GACGCTAC, the binding signal worked out at 0.0742 normalized occupancy.

Consider CGCGCACA, for which the binding signal is 0.0822 normalized occupancy.

With AAGACTAT, the binding signal is 0.0779 normalized occupancy.

Regarding AGATGTTG, the binding signal was 0.0819 normalized occupancy.

Regarding CCGTGATA, the binding signal was 0.0782 normalized occupancy.

On to GGAGACAA, for which the binding signal turned out to be 0.0754 normalized occupancy.

As for ACAGCATC, the binding signal came out at 0.0767 normalized occupancy.

For the sequence CGTGCTAA, the binding signal came out at 0.0881 normalized occupancy.

Turning to ATGTACGA, the binding signal amounted to 0.0873 normalized occupancy.

ACATGTCC: the binding signal came out at 0.0918 normalized occupancy.

Consider AGATGCGG, for which the binding signal is 0.0753 normalized occupancy.

ATGTGACG: the binding signal amounted to 0.0922 normalized occupancy.

In the case of CCCGTGCC, the binding signal amounted to 0.0787 normalized occupancy.

In the case of TAATGCTA, the binding signal was 0.0758 normalized occupancy.

Regarding CTGCATGA, the binding signal was 0.083 normalized occupancy.

ATATATGG: the binding signal was 0.0895 normalized occupancy.

Turning to CAATTCTA, the binding signal turned out to be 0.0752 normalized occupancy.

Regarding GAAGTGAC, the binding signal was 0.0733 normalized occupancy.

Consider CAACTTAG, for which the binding signal came to 0.0721 normalized occupancy.

Turning to ACATGCGC, the binding signal came to 0.109 normalized occupancy.

As to GCGTGCCC, the binding signal came to 0.0965 normalized occupancy.
